The results in this text go back to PubChem BioAssay (NCI).

Each structure is given as a SMILES string. Compounds without any hit were thinned out: in the full panel of roughly 79,000, 15% have a hit. Values without a mark were called inactive. Calls of active or inactive are those of the source. No stated cut-off is given here; in the data, active means growth inhibition above about 70%; inactive means the rest.

The assay is described as follows: NCI Yeast Anticancer Drug Screen. Data for the rad14 strain (AID 159).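 Further: 0% = growth of vehicle-treated control cultures.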 The note with it: S. cerevisiae rad14 strain growth inhibition, hits give high values. As for the experimental part:
Growth inhibition of yeast strains with defined genetic alterations is measured as a screen for potential anti-cancer activity. Selected strains with alterations in DNA damage repair or cell cycle control were exposed to compounds and growth inhibition was measured relative to vehicle treated controls. The strain used in this assay is rad14

In the case of `O=c1c2ccccc2nc(-c2ccccc2)n1O`, the growth inhibition reads like this: (at 1.2 µM) 51%; (at 3.7 µM) 59%; (at 11.0 µM) 97% (active); (at 33.0 µM) 99% (active); (at 100.0 µM) 98% (active).

With `Brc1ccccc1-c1ncc(-c2ccccc2)o1`, the growth inhibition is, setting by setting: (at 1.2 µM) -43%; (at 3.7 µM) -36%; (at 11.0 µM) -16%; (at 33.0 µM) 55%; (at 100.0 µM) 80% (active).

In the case of `CCCCc1ccc(-n2c(C)c(COC(=O)NC)c(COC(=O)NC)c2C)cc1`, the growth inhibition by setting is: (at 1.2 µM) -29%; (at 3.7 µM) -11%; (at 11.0 µM) 89% (active); (at 33.0 µM) 97% (active); (at 100.0 µM) 89% (active).

As for `CCCCCCCCCCCC1=NCCO1`, the growth inhibition reads like this: (at 1.2 µM) 3%; (at 3.7 µM) 9%; (at 11.0 µM) 15%; (at 33.0 µM) 50%; (at 100.0 µM) 99% (active).

On to `CN(C)/C=C/c1nnc([N+](=O)[O-])s1`, for which the growth inhibition by setting is: (at 1.2 µM) -4%; (at 3.7 µM) 2%; (at 11.0 µM) 28%; (at 33.0 µM) 79% (active); (at 100.0 µM) 99% (active).

For the compound `CCO/C(C)=C(/C#N)C(N)=S`, the growth inhibition is -2% (at 1.2 µM); -2% (at 3.7 µM); 0% (at 11.0 µM); 0% (at 33.0 µM); 4% (at 100.0 µM).

`c1ccc2c(c1)sc1c3cnccc3ccc21`: the growth inhibition by setting is: (at 1.2 µM) 4%; (at 3.7 µM) 15%; (at 11.0 µM) 37%; (at 33.0 µM) 32%; (at 100.0 µM) 29%.

As to `CCc1cc(O)c(Cl)c(C)c1Cl`, the growth inhibition (at 1.2 µM) is 9%; the growth inhibition (at 3.7 µM) was -5%; the growth inhibition (at 11.0 µM) is -8%; the growth inhibition (at 33.0 µM) is 34%; the growth inhibition (at 100.0 µM) is 90% (active).
